Pf growth 96h: Primary qHTS for delayed death inhibitors of the malarial parasite plastid, 96 hour incubation; Potency, µM (top dose mostly 28.7 µM), inactives show at the highest dose activity change, negative = inhibition, actives largely listed as inhibitors; 320,000 tested, 6.9% active; P. falciparum luciferase reporter growth, 96 h; also: potency is read from the fitted curve at half-maximal effect; % is scaled to controls: 0 for no effect and ±100 for the full control effect
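Two parasite generations (96 h, 37 C, 5% CO2) of compound exposure in infected erythrocytes (0.05% parasitemia, 2% hematocrit). Luciferase-reporter P. falciparum; decreased luminescence indicates inhibited growth, aimed at apicoplast-acting delayed death.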
Shiga toxin inh: A qHTS for Small Molecule Inhibitors of Shiga Toxin. Vero cells, Shiga toxin protein synthesis inhibition reporter. inhibition, % at 38.7 µM. 290,000 tested, 9.2% active. AID 2315, 2010; in the data active = inhibition mostly above about 28%, no sharp cut-off; inactive = mostly below about 43%; also: 0% is about no effect
Cycloheximide cs: Cycloheximide Counterscreen for Small Molecule Inhibitors of Shiga Toxin. 300,000 tested, 12% active. AID 2314, 2010. cell reporter, cycloheximide protein synthesis inhibition counterscreen. max response, %; in the data active = max response mostly above about 13%, no sharp cut-off; inactive = mostly below about 14%; also: read at 38.3 µM for the half of the compounds with a filed dose; 0% is about no effect
NS1 inh: qHTS Assay for Inhibitors of Influenza NS1 Protein Function; 270,000 tested, 0.4% active; Potency, µM (highest dose often 46.1 µM), for the others: at the top dose activity, positive = more growth; calls by dose curve; also: potency is read from the fitted curve at half-maximal effect; actives are rising curves; nearly all actives have a fitted effect of over 50% in size
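S. cerevisiae expressing influenza A NS1, grown in glucose, washed, then diluted 1:100 into pH 6.0 -URA galactose medium with 23 nl compound. Growth recovery read as OD600; NS1-free strain serves as control.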
Pf growth 48h: Primary qHTS for delayed death inhibitors of the malarial parasite plastid, 48 hour incubation. Potency, µM (series often up to 28.7 µM), for the others: at the top dose activity change, negative = inhibition, usual class: inhibitors. AID 504832, 2011. P. falciparum luciferase growth in erythrocytes, 48 h. 310,000 tested, 5.9% active; also: potency is read from the fitted curve at half-maximal effect; % is scaled to controls: 0 for no effect and ±100 for the full control effect
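Erythrocytes infected with P. falciparum carrying an integrated firefly luciferase reporter (2% hematocrit, 0.1% parasitemia final) were exposed to compounds in RPMI 1640 with 0.5% Albumax at 37 C, 5% CO2. Growth inhibition was scored as reduced luminescence.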
Sm TGR block: qHTS Assay for the Inhibitors of Schistosoma Mansoni Peroxiredoxins; Potency, µM (titrated, usually from 114 µM), for the others: top-dose activity change, negative = inhibition, actives largely listed as inhibitors; 360,000 tested, 3% active; purified TGR, DTNB reduction, TNB absorbance 405 nm; Schistosoma mansoni thioredoxin glutathione reductase (TGR), Q962Y6; also: potency is read from the fitted curve at half-maximal effect; % is scaled to controls: 0 for no effect and ±100 for the full control effect; nearly all actives have a fitted effect of over 60% in size
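First, TGR (20 nM dispensed) and NADPH were mixed with compound. Second, a 15 min room-temperature incubation followed. Third, further NADPH and then DTNB were added to start the reaction. Finally, TNB absorbance was monitored kinetically.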
An asterisk follows results filed as active; ? = inconclusive; . = no result given; + = active, no number; [ ] = another dose, or the depositor's remark. A selection: hits, their analogues and other compounds. The true share with any hit is near 21%. Unless noted, calls follow the shape of the dose curve; as a rule, active = well fitted curve in the direction sought with a large enough effect; inconclusive = small, poorly fitted or top-dose-only effect, or another doubt; inactive = no such curve, though single readings can be large; an effect the other way counts as inactive or inconclusive.

SMILES | Pf growth 96h | Shiga toxin inh | Cycloheximide cs | NS1 inh | Pf growth 48h | Sm TGR block
N#Cc1c[nH]n2c(NC3CCCCC3)c(-c3ccc(F)cc3)nc12 | . | . | . | . | . | 7%
C/C(=N\NC(=O)c1cccc(Cl)c1)C1C(=O)c2ccccc2C1=O | ? | 73* | 52* | -56% | 35% | -13%
Cc1ccccc1S(=O)(=O)Cc1ccc(C(=O)NCCN(Cc2ccccc2)C(C)C)o1 | -9% | -8 | -2 | 1% | 5.2µM* | -34%
O=[N+]([O-])c1cc(-c2ccc(/C=N\n3cnnc3)o2)cc([N+](=O)[O-])c1 | ? | 25 | -3 | 13% | 7.4µM* | 40µM*
CCOc1ccc(NC(=O)c2cccc(NC3=NC4CS(=O)(=O)CC4S3)c2)cc1 (configuration not stated) | 8.3µM* | 2 | -2 | -10% | 15% | -11%
COCCNC(=O)C1CC(c2ccccc2[N+](=O)[O-])=NO1 (configuration not stated) | ? | -10 | -2 | 1% | 21% | -22%
Cc1cccnc1NC(=O)c1cccc(S(=O)(=O)N2CCCc3ccccc32)c1 | ? | 19 | 26* | 4% | ? | 2%
Cc1cccc(C(=O)Nc2cc(NC(=O)c3cccs3)ccc2C)c1 | -18% | 14 | 6 | -14% | -29% | 1%
Cc1ccc(C(=O)Nc2nnc(C3CCCCC3)s2)o1 | . | 90* | 21* | -90% | 262% | 5%
CC1CCN(C(=O)c2[nH]cnc2C(=O)NC2CCN(C(=O)OC(C)(C)C)CC2)CC1 | ? | . | . | . | ? | -4%
COc1ccc(CCNC(=O)c2cccs2)cc1 | ? | 48* | 32* | -18% | ? | 3%
CC(=O)N(CN1C(=O)c2ccccc2C1=O)c1ccc2c(c1)oc1ccccc12 | 22% | -13 | 1 | -4% | -2% | 1%
Brc1ccccc1-n1nnc(-c2ccnc3ccccc23)n1 | ? | 22 | 19* | -3% | -24% | 0%
Cc1cccc(C2=Nc3ccccc3N=C(c3cc(Cl)ccc3O)C2)c1 | . | . | . | . | . | -5%
COc1cccc(/C=N/N2CCOCC2)c1O | 17% | + | 24* | 5% | 101% | 0%
Cc1ccc(CN2CCN(/N=C/c3ccc(C(F)(F)F)cc3)CC2)c(C)c1 | 13% | -8 | -3 | 12% | ? | -2%
COc1ccccc1-n1cnnc1SCC(=O)N1CCOCC1 | 3% | 3 | -4 | 11% | 20% | 1%
CCCOc1ccc(C(=O)NCC(c2cccs2)N(C)C)cc1 (configuration not stated) | -13% | 57 | 20* | -6% | 30% | 5%
COc1ccc(N(CC(=O)N2CCc3ccccc3C2)S(=O)(=O)c2ccc(C)cc2)cc1Cl | . | . | . | . | . | -3%
C/C(=N\NC(=O)c1ccn(C)n1)c1ccc(NC(=O)C2CCC2)cc1 | 3% | 56* | 27* | -8% | 13% | 0%
Cc1cccc(C)c1C(=NCCCN(C)C)c1ccccc1 | 4.7µM* | -1 | -3 | -7% | 9.3µM* | 5%
COc1ccc(NC2CCCN(C(=O)c3cc4ncccn4n3)C2)cc1 (configuration not stated) | ? | 36* | 25* | 7% | -8% | -32%
Cn1ccc(C(=O)NC(=S)Nc2ccc([N+](=O)[O-])cc2O)n1 | 62% | 34 | 28* | -10% | 144% | -19%
c1ccc(-c2ccccc2OCCCN2CCCCCC2)cc1 | -25% | -12 | -3 | . | ? | 0%
COc1cccc(OC)c1OCCCCN1CCCC1 | ? | -2 | -6 | -2% | 77% | 9%
SMILES | Pf growth 96h | Shiga toxin inh | Cycloheximide cs | NS1 inh | Pf growth 48h | Sm TGR block
COc1cc(/C=C/C(=O)OCC(=O)NCc2cccs2)ccc1OCC#N | 17% | 23 | 3 | ? | -5% | -8%
O=C(NCc1ccccn1)C1CCCN(Cc2cnn(-c3ccccc3)c2-n2cccc2)C1 (configuration not stated) | 1% | -17 | 2 | 3% | ? | -12%
C/C(CC(=O)NC12CC3CC(CC(C3)C1)C2)=N\NC(=O)c1ccc(F)cc1 | 17% | 34 | 13 | 6% | 0% | 1%
Cc1cc(C(=O)N/N=C/c2cn(C)nc2C)c2ccccc2n1 | 17% | -3 | -4 | -3% | 0% | 8%
Cc1ccc(C)c2[nH]c(=O)c(C(c3nnnn3CCc3ccccc3)N3CCOCC3)cc12 (configuration not stated) | 46% | -6 | -6 | -7% | ? | -40%
CCN(CC)CCN1C(=O)c2oc3ccccc3c(=O)c2C1c1ccc(C)cc1 (configuration not stated) | 2.6µM* | 3 | 13 | -3% | 3.3µM* | -4%
Cc1cccc(N2CCN(S(=O)(=O)c3ccc(F)c(C(=O)Nc4ccc(C(C)C)cc4)c3)CC2)c1C | . | . | . | . | . | 10%
Cc1ccc2c(c1)c(=O)c1c3n2CCN(C(=O)CCl)C3CC1 (configuration not stated) | 5.2µM* | 26 | -1 | 5% | . | 3.2µM*
O=C1C(Cl)=C(Nc2ccccc2O)C(=O)N1c1ccccc1 | 7% | 67* | 45* | -187% | ? | 22µM*
COc1cccc(NC(=O)c2ccc(CN3CCc4ccccc4C3)cc2)c1 | ? | 43 | 12 | -25% | ? | -20%
O=C(c1ccc(S(=O)(=O)N2CCCCC2)cc1)N1CCCc2ccccc21 | 13µM* | -6 | -2 | -50% | ? | 2%
CC1=NN(C(N)=S)C(=O)C1N=Nc1ccc(S(N)(=O)=O)cc1 (configuration not stated) | 25% | . | -3 | 19% | 6% | -25%
COc1c(C)cc(Br)cc1C(=O)Nc1ccc(S(N)(=O)=O)cc1 | 57% | 21 | 9 | . | 8% | 7%
CC(C)(C)NC(=O)COC(=O)c1ccccc1OCC(=O)Nc1ccc(Br)cc1 | -21% | 35* | 17* | -8% | -3% | 2%
CC(=O)NC(c1ccco1)c1cc(Cl)c2ccc(N3CCCCC3)nc2c1O (configuration not stated) | -23% | . | . | . | -26% | 10µM*
COCCOC(=O)c1sc2nc[nH]c(=O)c2c1C | 12% | -5 | 2 | . | 13% | 0%
Cc1cc(N2CCC(C(N)=O)CC2)nc(-c2ccccc2)n1 | 0.74µM* | -5 | -6 | 5% | . | 0%
Cc1ccc(CC2CC(=O)N(c3nc4ccccc4s3)C2=O)cc1 (configuration not stated) | -25% | -16 | 0 | -1% | 28% | 9%

Screening results as filed in PubChem.
